# Publication PMC7862700, “An all-to-all approach to the identification of sequence-specific readers for epigenetic DNA modifications on cytosine”
# What was measured:
# Test in all cases: DAPPL (digital affinity profiling via proximity ligation, sequencing); 10 mM Tris-HCl pH 7.5, 50 mM NaCl, 1 mM DTT, 4% glycerol, room temperature, 30 min; GST-TFs on glutathione beads, 16-mer random dsDNA library, 0.1% formaldehyde crosslink after washing; high values mean tight binding
# [1] = target: T1, FLI1 (Homo sapiens, UniProt Q01543 1-452); conditions: protein: recombinant; tags: N-terminal GST; dsDNA, one strand shown
# T1 sequence: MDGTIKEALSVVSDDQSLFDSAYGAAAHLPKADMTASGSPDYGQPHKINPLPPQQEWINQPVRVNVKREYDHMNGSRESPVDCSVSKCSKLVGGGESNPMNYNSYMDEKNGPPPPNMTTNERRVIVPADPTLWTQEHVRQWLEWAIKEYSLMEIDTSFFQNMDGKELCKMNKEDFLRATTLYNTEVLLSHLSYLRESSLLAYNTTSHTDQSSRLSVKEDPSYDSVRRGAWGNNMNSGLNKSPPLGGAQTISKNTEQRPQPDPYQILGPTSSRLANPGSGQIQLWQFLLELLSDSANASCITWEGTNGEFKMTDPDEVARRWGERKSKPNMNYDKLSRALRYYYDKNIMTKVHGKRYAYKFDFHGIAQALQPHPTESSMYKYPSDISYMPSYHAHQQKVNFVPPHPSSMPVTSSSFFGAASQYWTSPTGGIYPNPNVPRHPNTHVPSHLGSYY
# Summary of the method: (§1)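 Human transcription factors carrying a GST fusion were produced in yeast, bound to glutathione beads, tagged with DNA barcodes and pooled together with a tag-only sample. Each pool was held with 200 nmole of a random double-stranded 16-mer DNA library in Tris/NaCl/DTT/glycerol buffer for 30 min at room temperature, then washed, crosslinked in 0.1% formaldehyde, proximity-ligated with BsaI/T4 ligase (1 h, 37 °C), PCR-amplified and sequenced on an Illumina NextSeq500. Binding signal is the read frequency of each hexamer for a given factor divided by its frequency in the tag-only sample.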
# [2] = target: T2, ELK1 (Homo sapiens, UniProt P19419 1-428); conditions: protein: recombinant; tags: N-terminal GST; dsDNA, one strand shown
# T2 sequence: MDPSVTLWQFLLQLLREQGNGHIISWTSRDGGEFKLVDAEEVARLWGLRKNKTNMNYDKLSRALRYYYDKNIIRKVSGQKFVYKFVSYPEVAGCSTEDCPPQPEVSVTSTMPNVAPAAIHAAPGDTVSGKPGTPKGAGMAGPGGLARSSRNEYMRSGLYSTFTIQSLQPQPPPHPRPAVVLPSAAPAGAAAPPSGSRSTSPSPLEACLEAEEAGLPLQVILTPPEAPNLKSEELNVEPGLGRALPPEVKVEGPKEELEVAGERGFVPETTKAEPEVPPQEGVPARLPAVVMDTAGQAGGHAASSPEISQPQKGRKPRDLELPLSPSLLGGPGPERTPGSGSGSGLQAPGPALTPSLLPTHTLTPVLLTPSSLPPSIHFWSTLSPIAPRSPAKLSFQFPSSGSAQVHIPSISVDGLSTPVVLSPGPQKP
# Summary of the method: as §1
# [3] = target: T3, GABPA (Homo sapiens, UniProt Q06546 1-454); conditions: protein: recombinant; tags: N-terminal GST; dsDNA, one strand shown
# T3 sequence: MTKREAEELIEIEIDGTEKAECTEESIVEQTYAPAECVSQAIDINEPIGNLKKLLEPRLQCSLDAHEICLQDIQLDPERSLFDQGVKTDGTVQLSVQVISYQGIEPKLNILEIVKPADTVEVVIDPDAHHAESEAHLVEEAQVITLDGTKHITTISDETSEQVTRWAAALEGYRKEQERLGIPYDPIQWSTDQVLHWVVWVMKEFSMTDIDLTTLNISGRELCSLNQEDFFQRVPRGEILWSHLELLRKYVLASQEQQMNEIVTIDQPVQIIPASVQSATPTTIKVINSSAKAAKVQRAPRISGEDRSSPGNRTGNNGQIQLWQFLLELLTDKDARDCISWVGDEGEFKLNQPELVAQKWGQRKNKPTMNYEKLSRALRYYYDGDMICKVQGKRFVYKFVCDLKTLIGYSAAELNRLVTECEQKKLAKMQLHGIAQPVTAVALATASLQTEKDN
# Summary of the method: as §1
# [4] = target: T4, ERG (Homo sapiens, UniProt P11308 1-479); conditions: protein: recombinant; tags: N-terminal GST; dsDNA, one strand shown
# T4 sequence: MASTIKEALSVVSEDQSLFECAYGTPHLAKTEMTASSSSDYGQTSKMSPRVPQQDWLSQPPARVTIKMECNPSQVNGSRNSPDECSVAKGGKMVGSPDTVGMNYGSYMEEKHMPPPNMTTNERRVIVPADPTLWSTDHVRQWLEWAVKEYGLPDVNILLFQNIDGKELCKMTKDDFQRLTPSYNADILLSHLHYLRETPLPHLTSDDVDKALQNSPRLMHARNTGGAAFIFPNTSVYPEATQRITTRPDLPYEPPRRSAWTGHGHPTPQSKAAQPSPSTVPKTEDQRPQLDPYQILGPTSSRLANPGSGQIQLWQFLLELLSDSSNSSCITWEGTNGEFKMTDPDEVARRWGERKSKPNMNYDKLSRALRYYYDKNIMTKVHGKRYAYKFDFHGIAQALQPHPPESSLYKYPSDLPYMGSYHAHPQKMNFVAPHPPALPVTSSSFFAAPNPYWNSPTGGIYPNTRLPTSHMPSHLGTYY
# Summary of the method: as §1
# [5] = target: ELF1 (Homo sapiens, UniProt P32519 1-619); conditions: protein: recombinant; tags: N-terminal GST; dsDNA, one strand shown
# Summary of the method: as §1
# [6] = target: T5, EHF (Homo sapiens, UniProt Q9NZC4 1-300); conditions: protein: recombinant; tags: N-terminal GST; dsDNA, one strand shown
# T5 sequence: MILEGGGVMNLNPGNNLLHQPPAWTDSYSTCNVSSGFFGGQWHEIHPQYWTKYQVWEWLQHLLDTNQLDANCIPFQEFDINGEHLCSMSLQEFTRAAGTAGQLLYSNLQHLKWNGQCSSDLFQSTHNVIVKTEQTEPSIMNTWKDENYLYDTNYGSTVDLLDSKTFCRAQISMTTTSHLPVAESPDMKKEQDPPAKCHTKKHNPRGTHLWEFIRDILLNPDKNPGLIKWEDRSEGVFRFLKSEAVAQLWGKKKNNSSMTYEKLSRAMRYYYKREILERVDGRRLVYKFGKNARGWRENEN
# Summary of the method: as §1
# [7] = target: SPI1 (Homo sapiens, UniProt P17947 1-270); conditions: protein: recombinant; tags: N-terminal GST; dsDNA, one strand shown
# Summary of the method: as §1
# [8] = target: SPIB (Homo sapiens, UniProt Q01892 1-262); conditions: protein: recombinant; tags: N-terminal GST; dsDNA, one strand shown
# Summary of the method: as §1
# [9] = target: T6, ELK3 (Homo sapiens, UniProt P41970 1-407); conditions: protein: recombinant; tags: N-terminal GST; dsDNA, one strand shown
# T6 sequence: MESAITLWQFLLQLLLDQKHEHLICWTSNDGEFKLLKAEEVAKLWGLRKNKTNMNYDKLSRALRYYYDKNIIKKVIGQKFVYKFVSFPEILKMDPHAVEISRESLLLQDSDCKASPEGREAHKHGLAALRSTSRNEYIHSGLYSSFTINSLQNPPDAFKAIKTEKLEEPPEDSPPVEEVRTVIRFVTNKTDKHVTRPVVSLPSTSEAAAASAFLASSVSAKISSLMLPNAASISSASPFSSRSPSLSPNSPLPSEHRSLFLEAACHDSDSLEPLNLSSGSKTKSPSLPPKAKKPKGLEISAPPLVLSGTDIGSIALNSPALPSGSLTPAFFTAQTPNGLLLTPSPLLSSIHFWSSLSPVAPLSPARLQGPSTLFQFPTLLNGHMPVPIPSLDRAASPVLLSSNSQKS
# Summary of the method: as §1
# [10] = target: T7, FEV (Homo sapiens, UniProt Q99581 1-238); conditions: protein: recombinant; tags: N-terminal GST; dsDNA, one strand shown
# T7 sequence: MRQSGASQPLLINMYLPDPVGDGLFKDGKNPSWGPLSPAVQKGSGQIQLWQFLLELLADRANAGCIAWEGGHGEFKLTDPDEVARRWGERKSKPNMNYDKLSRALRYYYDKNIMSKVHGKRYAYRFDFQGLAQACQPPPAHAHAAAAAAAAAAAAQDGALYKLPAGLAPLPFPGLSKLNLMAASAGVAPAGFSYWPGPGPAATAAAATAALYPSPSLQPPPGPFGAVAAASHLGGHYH
# Summary of the method: as §1
# [11] = target: ETV5 (Homo sapiens, UniProt P41161 1-510); conditions: protein: recombinant; tags: N-terminal GST; dsDNA, one strand shown
# Summary of the method: as §1
# [12] = target: HSF1 (Homo sapiens, UniProt Q00613 1-529); conditions: protein: recombinant; tags: N-terminal GST; chain copies: 3; dsDNA, one strand shown
# Summary of the method: as §1
# [13] = target: T8, SPIC (Homo sapiens, UniProt Q8N5J4 1-248); conditions: protein: recombinant; tags: N-terminal GST; dsDNA, one strand shown
# T8 sequence: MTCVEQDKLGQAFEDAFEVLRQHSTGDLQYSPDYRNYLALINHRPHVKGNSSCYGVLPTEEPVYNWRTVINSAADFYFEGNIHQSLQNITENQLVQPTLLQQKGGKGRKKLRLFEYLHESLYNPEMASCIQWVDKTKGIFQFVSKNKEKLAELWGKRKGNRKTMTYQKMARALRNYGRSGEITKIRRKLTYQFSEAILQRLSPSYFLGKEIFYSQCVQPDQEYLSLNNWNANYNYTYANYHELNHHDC
# Summary of the method: as §1
# [14] = target: ELF4 (Homo sapiens, UniProt Q99607 1-663); conditions: protein: recombinant; tags: N-terminal GST; dsDNA, one strand shown
# Summary of the method: as §1
# [15] = target: T9, ELK4 (Homo sapiens, UniProt P28324-2 1-405); conditions: protein: recombinant; tags: N-terminal GST; dsDNA, one strand shown
# T9 sequence: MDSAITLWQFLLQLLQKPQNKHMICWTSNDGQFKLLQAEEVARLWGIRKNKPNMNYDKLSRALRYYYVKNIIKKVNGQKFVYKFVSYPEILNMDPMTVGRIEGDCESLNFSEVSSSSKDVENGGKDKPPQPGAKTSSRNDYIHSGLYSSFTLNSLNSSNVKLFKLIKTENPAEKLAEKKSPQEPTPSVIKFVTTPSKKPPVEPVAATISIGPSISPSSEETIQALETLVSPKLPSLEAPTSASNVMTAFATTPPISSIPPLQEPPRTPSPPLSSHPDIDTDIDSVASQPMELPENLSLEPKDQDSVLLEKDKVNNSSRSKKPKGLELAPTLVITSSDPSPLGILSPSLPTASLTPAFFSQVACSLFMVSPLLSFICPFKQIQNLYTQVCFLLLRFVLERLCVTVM
# Summary of the method: as §1
# [16] = target: T10, ETV2 (Homo sapiens, UniProt O00321 1-342); conditions: protein: recombinant; tags: N-terminal GST; dsDNA, one strand shown
# T10 sequence: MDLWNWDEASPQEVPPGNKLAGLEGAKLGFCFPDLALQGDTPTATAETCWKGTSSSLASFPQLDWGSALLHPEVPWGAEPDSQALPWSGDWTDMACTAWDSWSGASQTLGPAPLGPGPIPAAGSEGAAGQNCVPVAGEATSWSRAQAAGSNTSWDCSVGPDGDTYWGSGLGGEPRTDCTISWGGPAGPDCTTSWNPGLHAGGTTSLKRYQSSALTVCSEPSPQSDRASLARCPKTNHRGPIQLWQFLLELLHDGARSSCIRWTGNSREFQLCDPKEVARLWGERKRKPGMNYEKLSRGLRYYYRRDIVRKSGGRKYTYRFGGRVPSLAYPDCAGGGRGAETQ
# Summary of the method: as §1
# [17] = target: T11, ELF3 (Homo sapiens, UniProt P78545 1-371); conditions: protein: recombinant; tags: N-terminal GST; dsDNA, one strand shown
# T11 sequence: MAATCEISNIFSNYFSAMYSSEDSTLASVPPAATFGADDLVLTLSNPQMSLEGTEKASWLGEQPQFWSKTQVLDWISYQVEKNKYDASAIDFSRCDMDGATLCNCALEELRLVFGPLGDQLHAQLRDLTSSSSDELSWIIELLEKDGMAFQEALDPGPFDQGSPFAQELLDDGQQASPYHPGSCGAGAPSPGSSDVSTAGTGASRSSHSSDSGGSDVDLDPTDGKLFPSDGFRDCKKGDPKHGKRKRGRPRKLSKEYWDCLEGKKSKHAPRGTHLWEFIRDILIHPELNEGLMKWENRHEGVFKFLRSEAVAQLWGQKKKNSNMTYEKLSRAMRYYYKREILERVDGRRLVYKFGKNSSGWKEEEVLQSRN
# Summary of the method: as §1
# [18] = target: CRX (Homo sapiens, UniProt O43186 1-299); conditions: protein: recombinant; tags: N-terminal GST; dsDNA, one strand shown
# Summary of the method: as §1
# [19] = target: ETV1 (Homo sapiens, UniProt P50549 1-477); conditions: protein: recombinant; tags: N-terminal GST; dsDNA, one strand shown
# Summary of the method: as §1
# SPIB, sequence (Q01892 whole entry): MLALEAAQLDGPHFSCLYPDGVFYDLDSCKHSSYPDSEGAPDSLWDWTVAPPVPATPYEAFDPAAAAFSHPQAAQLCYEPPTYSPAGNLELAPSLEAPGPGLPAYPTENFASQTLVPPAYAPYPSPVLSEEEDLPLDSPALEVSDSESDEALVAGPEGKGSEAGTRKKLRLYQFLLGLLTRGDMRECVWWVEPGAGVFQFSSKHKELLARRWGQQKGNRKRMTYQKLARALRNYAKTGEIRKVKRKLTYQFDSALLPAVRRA
# ELF4, sequence (Q99607 whole entry): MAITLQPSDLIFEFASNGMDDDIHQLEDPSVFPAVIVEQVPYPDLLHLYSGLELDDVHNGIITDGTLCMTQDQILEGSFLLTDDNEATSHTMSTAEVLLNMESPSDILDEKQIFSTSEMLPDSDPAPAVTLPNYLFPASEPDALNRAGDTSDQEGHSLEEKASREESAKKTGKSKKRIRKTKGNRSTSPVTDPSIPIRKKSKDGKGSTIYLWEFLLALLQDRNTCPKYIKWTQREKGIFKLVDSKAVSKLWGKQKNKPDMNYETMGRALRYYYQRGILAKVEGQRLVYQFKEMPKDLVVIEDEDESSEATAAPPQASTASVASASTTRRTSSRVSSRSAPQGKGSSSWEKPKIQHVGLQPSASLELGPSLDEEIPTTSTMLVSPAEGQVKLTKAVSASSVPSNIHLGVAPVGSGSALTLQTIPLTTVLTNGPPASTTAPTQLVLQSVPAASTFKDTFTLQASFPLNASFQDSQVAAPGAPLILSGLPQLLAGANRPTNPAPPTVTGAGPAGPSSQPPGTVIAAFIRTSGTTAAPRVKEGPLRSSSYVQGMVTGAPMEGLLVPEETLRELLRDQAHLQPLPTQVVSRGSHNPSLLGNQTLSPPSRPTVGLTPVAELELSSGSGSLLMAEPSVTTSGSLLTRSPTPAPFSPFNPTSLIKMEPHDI
# HSF1, sequence (Q00613 whole entry): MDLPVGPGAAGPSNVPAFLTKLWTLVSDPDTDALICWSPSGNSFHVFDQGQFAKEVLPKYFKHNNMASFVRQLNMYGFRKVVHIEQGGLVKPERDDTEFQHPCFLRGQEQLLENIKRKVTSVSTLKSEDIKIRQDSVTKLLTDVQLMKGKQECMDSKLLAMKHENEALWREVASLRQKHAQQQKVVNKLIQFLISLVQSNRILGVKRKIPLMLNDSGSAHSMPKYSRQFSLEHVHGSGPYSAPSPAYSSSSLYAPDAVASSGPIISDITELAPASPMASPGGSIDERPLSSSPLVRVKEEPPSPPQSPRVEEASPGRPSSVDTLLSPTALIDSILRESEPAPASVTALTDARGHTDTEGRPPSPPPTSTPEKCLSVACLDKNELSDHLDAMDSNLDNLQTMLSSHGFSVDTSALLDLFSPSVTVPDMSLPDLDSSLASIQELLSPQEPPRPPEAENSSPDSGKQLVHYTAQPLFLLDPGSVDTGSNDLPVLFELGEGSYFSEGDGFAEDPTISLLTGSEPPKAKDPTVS
# ETV1, sequence (P50549 whole entry): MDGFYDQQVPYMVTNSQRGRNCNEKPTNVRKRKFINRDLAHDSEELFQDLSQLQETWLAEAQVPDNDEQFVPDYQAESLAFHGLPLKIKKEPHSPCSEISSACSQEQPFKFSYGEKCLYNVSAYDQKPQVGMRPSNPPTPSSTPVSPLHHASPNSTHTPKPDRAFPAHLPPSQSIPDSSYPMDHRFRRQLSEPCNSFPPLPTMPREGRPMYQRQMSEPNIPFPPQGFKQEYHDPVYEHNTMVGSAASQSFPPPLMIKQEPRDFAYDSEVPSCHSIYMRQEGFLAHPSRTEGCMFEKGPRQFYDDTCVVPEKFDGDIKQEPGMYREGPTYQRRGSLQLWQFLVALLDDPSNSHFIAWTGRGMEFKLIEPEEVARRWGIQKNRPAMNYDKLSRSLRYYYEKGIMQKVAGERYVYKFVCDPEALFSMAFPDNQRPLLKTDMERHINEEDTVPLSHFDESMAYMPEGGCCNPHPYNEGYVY
# CRX, sequence (O43186 whole entry): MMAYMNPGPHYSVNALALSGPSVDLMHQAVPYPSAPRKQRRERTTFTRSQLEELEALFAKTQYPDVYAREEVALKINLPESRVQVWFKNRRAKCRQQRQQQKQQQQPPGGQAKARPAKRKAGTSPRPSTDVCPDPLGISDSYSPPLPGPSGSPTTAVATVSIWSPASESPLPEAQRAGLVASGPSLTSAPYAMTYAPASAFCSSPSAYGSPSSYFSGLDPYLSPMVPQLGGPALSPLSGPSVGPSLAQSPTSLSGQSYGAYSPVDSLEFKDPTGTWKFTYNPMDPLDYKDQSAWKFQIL
# ETV5, sequence (P41161 whole entry): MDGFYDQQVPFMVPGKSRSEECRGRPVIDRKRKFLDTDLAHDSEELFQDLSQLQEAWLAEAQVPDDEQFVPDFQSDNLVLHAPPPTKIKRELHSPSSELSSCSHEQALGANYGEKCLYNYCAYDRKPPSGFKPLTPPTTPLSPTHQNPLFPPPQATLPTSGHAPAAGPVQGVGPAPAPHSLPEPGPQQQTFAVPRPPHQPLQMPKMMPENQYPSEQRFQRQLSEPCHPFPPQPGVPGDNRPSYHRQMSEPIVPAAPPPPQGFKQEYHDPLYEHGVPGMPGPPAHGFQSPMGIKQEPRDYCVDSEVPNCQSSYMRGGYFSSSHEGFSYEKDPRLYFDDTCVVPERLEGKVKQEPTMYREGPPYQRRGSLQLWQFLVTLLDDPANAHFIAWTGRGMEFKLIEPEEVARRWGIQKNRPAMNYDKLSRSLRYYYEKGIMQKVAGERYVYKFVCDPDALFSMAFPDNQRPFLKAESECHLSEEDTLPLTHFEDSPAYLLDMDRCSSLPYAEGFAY
# ELF1, sequence (P32519 whole entry): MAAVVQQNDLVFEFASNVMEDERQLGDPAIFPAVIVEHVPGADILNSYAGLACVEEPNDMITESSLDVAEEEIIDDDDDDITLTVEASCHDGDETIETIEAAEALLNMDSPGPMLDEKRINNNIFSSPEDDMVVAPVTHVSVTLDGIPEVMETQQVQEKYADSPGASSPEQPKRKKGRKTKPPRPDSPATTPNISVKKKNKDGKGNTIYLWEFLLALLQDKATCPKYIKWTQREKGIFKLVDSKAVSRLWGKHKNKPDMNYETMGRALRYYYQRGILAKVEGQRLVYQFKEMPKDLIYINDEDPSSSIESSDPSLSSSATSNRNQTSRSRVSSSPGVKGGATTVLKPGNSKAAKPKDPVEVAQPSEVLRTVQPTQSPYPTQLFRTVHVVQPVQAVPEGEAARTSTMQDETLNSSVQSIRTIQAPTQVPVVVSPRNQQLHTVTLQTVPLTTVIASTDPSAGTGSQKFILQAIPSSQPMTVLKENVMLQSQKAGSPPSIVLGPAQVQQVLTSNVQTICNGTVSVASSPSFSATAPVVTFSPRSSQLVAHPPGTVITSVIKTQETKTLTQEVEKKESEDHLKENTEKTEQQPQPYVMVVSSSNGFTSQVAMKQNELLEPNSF
sequence,measurement,setting,value
ACTCCT,binding signal,[1],"1.67 fold enrichment (6-mer frequency, TF over GST control)"
same,binding signal,[2],"1.55 fold enrichment (6-mer frequency, TF over GST control)"
same,binding signal,[3],"1.45 fold enrichment (6-mer frequency, TF over GST control)"
same,binding signal,[4],"1.45 fold enrichment (6-mer frequency, TF over GST control)"
same,binding signal,[5],"1.57 fold enrichment (6-mer frequency, TF over GST control)"
same,binding signal,[6],"1.52 fold enrichment (6-mer frequency, TF over GST control)"
same,binding signal,[7],"1.42 fold enrichment (6-mer frequency, TF over GST control)"
same,binding signal,[8],"1.57 fold enrichment (6-mer frequency, TF over GST control)"
same,binding signal,[9],"1.5 fold enrichment (6-mer frequency, TF over GST control)"
same,binding signal,[10],"1.47 fold enrichment (6-mer frequency, TF over GST control)"
same,binding signal,[11],"1.38 fold enrichment (6-mer frequency, TF over GST control)"
same,binding signal,[12],"1.36 fold enrichment (6-mer frequency, TF over GST control)"
same,binding signal,[13],"1.54 fold enrichment (6-mer frequency, TF over GST control)"
same,binding signal,[14],"1.59 fold enrichment (6-mer frequency, TF over GST control)"
same,binding signal,[15],"1.54 fold enrichment (6-mer frequency, TF over GST control)"
same,binding signal,[16],"1.38 fold enrichment (6-mer frequency, TF over GST control)"
same,binding signal,[17],"1.3 fold enrichment (6-mer frequency, TF over GST control)"
same,binding signal,[18],"1.32 fold enrichment (6-mer frequency, TF over GST control)"
same,binding signal,[19],"1.41 fold enrichment (6-mer frequency, TF over GST control)"
